Data: PubChem BioAssay AID1159580 (chemical genetic matrix, 2015)
Out of some 5,500 compounds screened, about 2,000 (36%) were called active. Roughly 18% stayed inconclusive and do not appear here. The list shows a part of the results. Values without a mark were called inactive. Cut-off read from the data, not from the text of the source: active = normalized growth mostly below about 0.91 (no sharp cut-off); inconclusive = no clear call, values can overlap the other calls; inactive = mostly above about 0.92.

Assay: chemical genetic growth profiling, strain panel (AID 1159580);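 note: tested at 20 µM; growth read once vehicle control cultures reached saturation at 30 °C; 1 = growth at the plate median or of vehicle wells; lower values mean less growth of the strain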
Conditions: growth OD
[1] = S. cerevisiae deletion strains, locus YHR030C, strain SLT2, stronger effect = lower value
[2] = S. cerevisiae deletion strains, locus YHR079C, strain IRE1, stronger effect = lower value
[3] = S. cerevisiae deletion strains, locus YJL095W, strain BCK1, stronger effect = lower value
[4] = S. cerevisiae deletion strains, locus YJR066W, strain TOR1, stronger effect = lower value
[5] = S. cerevisiae deletion strains, locus YLR113W, strain HOG1, stronger effect = lower value
[6] = S. cerevisiae deletion strains, locus YNL183C, strain NPR1, stronger effect = lower value
[7] = S. cerevisiae deletion strains, locus YOR231W, strain MKK1, stronger effect = lower value
[8] = S. cerevisiae deletion strains, locus YPL256C, strain CLN2, stronger effect = lower value

SMILES: CCOC(=O)c1ccc(O)cc1
- normalized growth (S. cerevisiae deletion strains, locus YAL021C, strain ccr4, stronger effect = lower value): 1.03
- normalized growth (S. cerevisiae deletion strains, locus YAL026C, strain drs2, stronger effect = lower value): 1.02
- normalized growth (S. cerevisiae deletion strains, locus YAL030W, strain snc1, stronger effect = lower value): 1.01
- normalized growth (S. cerevisiae deletion strains, locus YBL061C, strain skt5, stronger effect = lower value): 1.01
- normalized growth (S. cerevisiae deletion strains, locus YBR009C, strain hhf1, stronger effect = lower value): 0.999
- normalized growth (S. cerevisiae deletion strains, locus YBR023C, strain chs3, stronger effect = lower value): 1.01
- normalized growth (S. cerevisiae deletion strains, locus YBR171W, strain sec66, stronger effect = lower value): 1.01
- normalized growth (S. cerevisiae deletion strains, locus YBR231C, strain swc5, stronger effect = lower value): 1.02
- normalized growth (S. cerevisiae deletion strains, locus YBR279W, strain paf1, stronger effect = lower value): 1.02
- normalized growth (S. cerevisiae deletion strains, locus YCL011C, strain gbp2, stronger effect = lower value): 1
- normalized growth (S. cerevisiae deletion strains, locus YCL016C, strain dcc1, stronger effect = lower value): 1
- normalized growth (S. cerevisiae deletion strains, locus YCL061C, strain MRC1, stronger effect = lower value): 1.01
- normalized growth (S. cerevisiae deletion strains, locus YCL069W, strain vba3, stronger effect = lower value): 1.01
- normalized growth (S. cerevisiae deletion strains, locus YCR088W, strain abp1, stronger effect = lower value): 1.01
- normalized growth (S. cerevisiae deletion strains, locus YDL005C, strain med2, stronger effect = lower value): 1.02
- normalized growth (S. cerevisiae deletion strains, locus YDL040C, strain nat1, stronger effect = lower value): 1.01
- normalized growth (S. cerevisiae deletion strains, locus YDR001C, strain nth1, stronger effect = lower value): 1.01
- normalized growth (S. cerevisiae deletion strains, locus YDR069C, strain doa4, stronger effect = lower value): 1.02
- normalized growth (S. cerevisiae deletion strains, locus YDR137W, strain rgp1, stronger effect = lower value): 1.03
- normalized growth (S. cerevisiae deletion strains, locus YDR159W, strain sac3, stronger effect = lower value): 0.994
- normalized growth (S. cerevisiae deletion strains, locus YDR195W, strain ref2): 1.06
- normalized growth (S. cerevisiae deletion strains, locus YDR297W, strain sur2, stronger effect = lower value): 1.02
- normalized growth (S. cerevisiae deletion strains, locus YDR334W, strain swr1, stronger effect = lower value): 1.02
- normalized growth (S. cerevisiae deletion strains, locus YDR335W, strain msn5, stronger effect = lower value): 1.01
- normalized growth (S. cerevisiae deletion strains, locus YDR392W, strain spt3, stronger effect = lower value): 0.941
- normalized growth (S. cerevisiae deletion strains, locus YEL003W, strain gim4, stronger effect = lower value): 1.02
- normalized growth (S. cerevisiae deletion strains, locus YEL037C, strain rad23, stronger effect = lower value): 1.02
- normalized growth (S. cerevisiae deletion strains, locus YEL061C, strain CIN8 (second series), stronger effect = lower value): 1.01
- normalized growth (S. cerevisiae deletion strains, locus YER015W, strain faa2, stronger effect = lower value): 1.02
- normalized growth (S. cerevisiae deletion strains, locus YER016W, strain bim1, stronger effect = lower value): 1
- normalized growth (S. cerevisiae deletion strains, locus YER111C, strain swi4, stronger effect = lower value): 1.01
- normalized growth (S. cerevisiae deletion strains, locus YER155C, strain BEM2 (second series), stronger effect = lower value): 0.975
- normalized growth (S. cerevisiae deletion strains, locus YFR010W, strain ubp6, stronger effect = lower value): 1.01
- normalized growth (S. cerevisiae deletion strains, locus YGL167C, strain pmr1, stronger effect = lower value): 1.01
- normalized growth (S. cerevisiae deletion strains, locus YGL173C, strain kem1, stronger effect = lower value): 1.02
- normalized growth (S. cerevisiae deletion strains, locus YGL227W, strain vid30, stronger effect = lower value): 1.01
- normalized growth (S. cerevisiae deletion strains, locus YGL240W, strain doc1, stronger effect = lower value): 0.985
- normalized growth (S. cerevisiae deletion strains, locus YGL253W, strain hxk2, stronger effect = lower value): 1.01
- normalized growth (S. cerevisiae deletion strains, locus YHR013C, strain ard1, stronger effect = lower value): 1.05
- normalized growth (S. cerevisiae deletion strains, locus YHR027C, strain rpn1, stronger effect = lower value): 1.01
- normalized growth [1]: 1.02
- normalized growth [2]: 1.01
- normalized growth (S. cerevisiae deletion strains, locus YHR142W, strain chs7, stronger effect = lower value): 1.01
- normalized growth (S. cerevisiae deletion strains, locus YJL092W, strain hpr5, stronger effect = lower value): 1.02
- normalized growth (S. cerevisiae deletion strains, locus YJL095W, strain BCK1 (second series), stronger effect = lower value): 1
- normalized growth [3]: 1.01
- normalized growth (S. cerevisiae deletion strains, locus YJL115W, strain asf1, stronger effect = lower value): 1.03
- normalized growth (S. cerevisiae deletion strains, locus YJL129C, strain trk1, stronger effect = lower value): 1.03
- normalized growth (S. cerevisiae deletion strains, locus YJL154C, strain vps35, stronger effect = lower value): 1.01
- normalized growth (S. cerevisiae deletion strains, locus YJL164C, strain tpk1, stronger effect = lower value): 0.995
- normalized growth (S. cerevisiae deletion strains, locus YJL166W, strain qcr8, stronger effect = lower value): 0.997
- normalized growth (S. cerevisiae deletion strains, locus YJL187C, strain SWE1, stronger effect = lower value): 1.02
- normalized growth [4]: 0.958
- normalized growth (S. cerevisiae deletion strains, locus YKL160W, strain elf1, stronger effect = lower value): 1
- normalized growth (S. cerevisiae deletion strains, locus YKR026C, strain gcn3, stronger effect = lower value): 0.995
- normalized growth (S. cerevisiae deletion strains, locus YKR091W, strain srl3, stronger effect = lower value): 1.01
- normalized growth (S. cerevisiae deletion strains, locus YLL001W, strain dnm1, stronger effect = lower value): 0.989
- normalized growth (S. cerevisiae deletion strains, locus YLL026W, stronger effect = lower value): 1.01
- normalized growth (S. cerevisiae deletion strains, locus YLL041C, strain sdh2, stronger effect = lower value): 1.01
- normalized growth (S. cerevisiae deletion strains, locus YLR027C, strain aat2, stronger effect = lower value): 1
- normalized growth [5]: 0.966
- normalized growth (S. cerevisiae deletion strains, locus YLR221C, strain rsa3, stronger effect = lower value): 0.999
- normalized growth (S. cerevisiae deletion strains, locus YLR258W, strain gsy2, stronger effect = lower value): 1.01
- normalized growth (S. cerevisiae deletion strains, locus YLR262C, strain YPT6 (second series), stronger effect = lower value): 1.03
- normalized growth (S. cerevisiae deletion strains, locus YLR320W, strain mms22, stronger effect = lower value): 0.992
- normalized growth (S. cerevisiae deletion strains, locus YLR342W, strain FKS1, stronger effect = lower value): 1.02
- normalized growth (S. cerevisiae deletion strains, locus YLR357W, strain rsc2, stronger effect = lower value): 1.03
- normalized growth (S. cerevisiae deletion strains, locus YLR370C, strain arc18, stronger effect = lower value): 1.01
- normalized growth (S. cerevisiae deletion strains, locus YLR384C, strain iki3, stronger effect = lower value): 1.02
- normalized growth (S. cerevisiae deletion strains, locus YML120C, strain ndi1, stronger effect = lower value): 0.998
- normalized growth (S. cerevisiae deletion strains, locus YMR058W, strain fet3, stronger effect = lower value): 1.02
- normalized growth (S. cerevisiae deletion strains, locus YMR125W, strain sto1, stronger effect = lower value): 1.03
- normalized growth (S. cerevisiae deletion strains, locus YMR129W, stronger effect = lower value): 1.02
- normalized growth (S. cerevisiae deletion strains, locus YMR205C, strain PFK2, stronger effect = lower value): 1.02
- normalized growth (S. cerevisiae deletion strains, locus YMR231W, strain pep5, stronger effect = lower value): 1.02
- normalized growth (S. cerevisiae deletion strains, locus YNL071W, strain lat1, stronger effect = lower value): 1.01
- normalized growth [6]: 0.962
- normalized growth (S. cerevisiae deletion strains, locus YNL209W, strain ssb2, stronger effect = lower value): 1.02
- normalized growth (S. cerevisiae deletion strains, locus YNL248C, strain rpa49, stronger effect = lower value): 1.02
- normalized growth (S. cerevisiae deletion strains, locus YNL322C, strain KRE1 (second series), stronger effect = lower value): 1.01
- normalized growth (S. cerevisiae deletion strains, locus YNR049C, strain mso1, stronger effect = lower value): 1.01
- normalized growth (S. cerevisiae deletion strains, locus YOR001W, strain rrp6, stronger effect = lower value): 1.01
- normalized growth (S. cerevisiae deletion strains, locus YOR070C, strain gyp1, stronger effect = lower value): 1.01
- normalized growth (S. cerevisiae deletion strains, locus YOR080W, strain dia2, stronger effect = lower value): 1.02
- normalized growth (S. cerevisiae deletion strains, locus YOR083W, strain WHI5, stronger effect = lower value): 1
- normalized growth (S. cerevisiae deletion strains, locus YOR106W, strain vam3, stronger effect = lower value): 1.02
- normalized growth [7]: 1
- normalized growth (S. cerevisiae deletion strains, locus YOR265W, strain rbl2, stronger effect = lower value): 1.01
- normalized growth (S. cerevisiae deletion strains, locus YOR270C, strain vph1, stronger effect = lower value): 0.988
- normalized growth (S. cerevisiae deletion strains, locus YOR290C, strain snf2, stronger effect = lower value): 0.975
- normalized growth (S. cerevisiae deletion strains, locus YPL051W, strain arl3, stronger effect = lower value): 0.998
- normalized growth (S. cerevisiae deletion strains, locus YPL078C, strain atp4, stronger effect = lower value): 1
- normalized growth (S. cerevisiae deletion strains, locus YPL106C, strain sse1, stronger effect = lower value): 1
- normalized growth (S. cerevisiae deletion strains, locus YPL240C, strain hsp82, stronger effect = lower value): 1.01
- normalized growth [8]: 1.01

SMILES: CCCCOC(=O)c1ccc(O)cc1
- normalized growth [1]: 0.854 (active)
- normalized growth [2]: 0.879
- normalized growth [3]: 0.895
- normalized growth [4]: 0.934
- normalized growth [5]: 0.768 (active)
- normalized growth [6]: 0.892
- normalized growth [7]: 0.951
- normalized growth [8]: 0.799 (active)

SMILES: Nc1cc2c(cc1Cl)C(=O)NC2=O
- normalized growth (S. cerevisiae deletion strains, locus YAL013W, strain DEP1, stronger effect = lower value): 0.995
- normalized growth (S. cerevisiae deletion strains, locus YBR229C, strain ROT2, stronger effect = lower value): 0.999
- normalized growth (S. cerevisiae deletion strains, locus YDL101C, strain DUN1, stronger effect = lower value): 1.02
- normalized growth (S. cerevisiae deletion strains, locus YDL134C, strain PPH21, stronger effect = lower value): 1.02
- normalized growth (S. cerevisiae deletion strains, locus YDR150W, strain NUM1, stronger effect = lower value): 0.929
- normalized growth (S. cerevisiae deletion strains, locus YEL061C, strain CIN8, stronger effect = lower value): 1.01
- normalized growth (S. cerevisiae deletion strains, locus YGR078C, strain PAC10, stronger effect = lower value): 1
- normalized growth [1]: 1.04
- normalized growth (S. cerevisiae deletion strains, locus YHR087W, strain rtc3, stronger effect = lower value): 0.988
- normalized growth (S. cerevisiae deletion strains, locus YJR043C, strain POL32, stronger effect = lower value): 1.01
- normalized growth (S. cerevisiae deletion strains, locus YJR075W, strain HOC1, stronger effect = lower value): 0.996
- normalized growth (S. cerevisiae deletion strains, locus YLR039C, strain RIC1, stronger effect = lower value): 0.994
- normalized growth (S. cerevisiae deletion strains, locus YLR058C, strain SHM2 (second series), stronger effect = lower value): 1
- normalized growth (S. cerevisiae deletion strains, locus YLR085C, strain ARP6, stronger effect = lower value): 0.98
- normalized growth (S. cerevisiae deletion strains, locus YLR262C, strain YPT6, stronger effect = lower value): 1
- normalized growth (S. cerevisiae deletion strains, locus YML094W, strain GIM5, stronger effect = lower value): 0.985
- normalized growth (S. cerevisiae deletion strains, locus YMR219W, strain ESC1, stronger effect = lower value): 1.01
- normalized growth (S. cerevisiae deletion strains, locus YMR263W, strain SAP30, stronger effect = lower value): 0.984
- normalized growth (S. cerevisiae deletion strains, locus YNL153C, strain GIM3, stronger effect = lower value): 1
- normalized growth (S. cerevisiae deletion strains, locus YNL298W, strain CLA4 (second series), stronger effect = lower value): 1.03
- normalized growth (S. cerevisiae deletion strains, locus YNL322C, strain KRE1, stronger effect = lower value): 0.999
- normalized growth (S. cerevisiae deletion strains, locus YNR030W, strain Alg12, stronger effect = lower value): 0.985
- normalized growth (S. cerevisiae deletion strains, locus YOL006C, strain TOP1, stronger effect = lower value): 1.02
- normalized growth (S. cerevisiae deletion strains, locus YPL055C, strain LGE1, stronger effect = lower value): 0.851
- normalized growth (S. cerevisiae deletion strains, locus YPL241C, strain CIN2, stronger effect = lower value): 0.985
- normalized growth (S. cerevisiae deletion strains, locus YPR135W, strain CTF4, stronger effect = lower value): 1.02
- normalized growth (S. cerevisiae strains, strain wild type, stronger effect = lower value): 1.02
